High-throughput results from PubChem BioAssay.
Many of the other results were omitted from the sample, so hits are more common in it than they were.
KDM5B inh: inhibitors of human KDM5B histone demethylase; KDM5B demethylase, FDH-coupled NADH fluorescence (FDH is formaldehyde dehydrogenase); Potency, µM (highest dose often 57.7 µM), usual class: inhibitors; 220,000 compounds, 2.6% hits; active means well fitted inhibition curve with a large enough effect; further: 0% is about no effect; nearly all actives have a fitted effect of over 70% in size
Target sequence (Q9UGL1 whole entry, looked up): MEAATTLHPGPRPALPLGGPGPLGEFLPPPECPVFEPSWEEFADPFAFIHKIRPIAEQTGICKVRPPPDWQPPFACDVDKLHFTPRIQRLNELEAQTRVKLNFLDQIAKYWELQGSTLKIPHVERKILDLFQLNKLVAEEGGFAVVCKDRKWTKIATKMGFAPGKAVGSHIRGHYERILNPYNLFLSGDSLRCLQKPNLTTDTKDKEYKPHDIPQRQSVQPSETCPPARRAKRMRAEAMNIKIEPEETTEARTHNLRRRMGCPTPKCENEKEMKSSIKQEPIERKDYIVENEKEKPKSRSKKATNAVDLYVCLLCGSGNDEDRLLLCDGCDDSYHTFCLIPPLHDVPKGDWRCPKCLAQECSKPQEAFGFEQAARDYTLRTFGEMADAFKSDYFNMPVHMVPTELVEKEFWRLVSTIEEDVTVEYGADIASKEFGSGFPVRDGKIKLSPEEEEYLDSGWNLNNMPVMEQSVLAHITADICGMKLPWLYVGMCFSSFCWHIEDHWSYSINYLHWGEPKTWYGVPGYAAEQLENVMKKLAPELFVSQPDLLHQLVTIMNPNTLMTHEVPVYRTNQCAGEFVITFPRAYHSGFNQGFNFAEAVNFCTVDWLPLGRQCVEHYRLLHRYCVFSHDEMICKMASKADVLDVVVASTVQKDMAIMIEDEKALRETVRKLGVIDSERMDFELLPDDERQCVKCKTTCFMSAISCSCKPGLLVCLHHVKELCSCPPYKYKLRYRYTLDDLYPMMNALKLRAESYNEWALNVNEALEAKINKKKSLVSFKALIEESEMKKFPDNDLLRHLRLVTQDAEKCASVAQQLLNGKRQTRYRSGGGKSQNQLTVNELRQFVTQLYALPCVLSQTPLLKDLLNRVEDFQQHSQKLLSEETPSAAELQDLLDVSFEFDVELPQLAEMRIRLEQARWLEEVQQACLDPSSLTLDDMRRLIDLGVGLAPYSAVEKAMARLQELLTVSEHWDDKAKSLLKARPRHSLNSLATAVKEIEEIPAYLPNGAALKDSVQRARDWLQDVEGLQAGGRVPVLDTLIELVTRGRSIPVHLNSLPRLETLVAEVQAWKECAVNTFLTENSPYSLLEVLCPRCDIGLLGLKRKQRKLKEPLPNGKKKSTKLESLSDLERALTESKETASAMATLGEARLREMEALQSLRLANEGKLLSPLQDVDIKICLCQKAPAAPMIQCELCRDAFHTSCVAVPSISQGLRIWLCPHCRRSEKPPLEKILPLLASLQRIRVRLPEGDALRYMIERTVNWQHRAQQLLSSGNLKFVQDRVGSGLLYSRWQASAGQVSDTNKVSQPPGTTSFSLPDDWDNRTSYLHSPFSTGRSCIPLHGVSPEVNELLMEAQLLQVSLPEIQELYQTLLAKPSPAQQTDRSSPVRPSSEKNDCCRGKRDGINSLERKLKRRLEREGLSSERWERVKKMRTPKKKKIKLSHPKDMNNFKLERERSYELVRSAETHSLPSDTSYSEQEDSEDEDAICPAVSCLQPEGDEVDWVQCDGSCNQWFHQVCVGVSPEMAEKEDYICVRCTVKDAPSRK
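qHTS format, multiple compound concentrations. Buffer 50 mM HEPES pH 7.5/0.01% Tween-20; 200 nM KDM5BΔAP final; 10 min compound preincubation; substrate-mix levels 12.5 µM peptide, 25 µM α-KG, 0.25 mM NAD⁺; 30 min RT; ΔRFU.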
Active calls of the source: *; i = inactive. Potency means the concentration at half of the fitted maximal effect.

SMILES	KDM5B inh
Cn1ccc(Nc2nccc3c(=O)cc(-c4cn[nH]c4)oc23)n1	i
Cc1ccncc1C(=O)N1CCOc2c(O)cc(-c3ccccc3C)cc2C1	i
O=C(NCCc1cccs1)C1CCN(c2ccc(C(F)(F)F)cn2)CC1	i
COc1cccc(CN2CCCCCCNC(=O)CC2)c1	i
O=C(c1c[nH]c2ccccc12)N1CCC2(CC1)CN(c1ccncn1)CC2CO (stereo not given)	i
CCc1ccc(N2CC(c3noc(-c4ccc5c(c4)OCO5)n3)CC2=O)cc1 (stereo not given)	32µM*
COc1cc2c(cc1OC)C(C[C@H]1CN(S(=O)(=O)c3ccccc3)CC[C@H]1CC(=O)O)=NCC2	25µM*
CN(C)C(=O)c1nc(-c2cccc(C(F)(F)F)c2)c2ccccn12	35µM*
O=C(c1ccc2c(c1)OCO2)N1CCN(c2nnc3ccccn23)CC1	25µM*
Cc1cc(CSCC(=O)Nc2ccccc2C)on1	i
CC(=O)Nc1cccc(-c2ccc3c(n2)c(=O)ncn3Cc2ccccc2)c1	i
COc1ccccc1CCC(=O)NC(C)C(=O)N1CCN(c2ccccn2)CC1 (stereo not given)	25µM*
CCn1c(C(C)(C)Oc2ccc(Cl)c(C)c2)n[nH]c1=S	i
O=C(c1ccn2cncc2c1)N1CCOCC1	i
c1ccc(-n2cc(CN3CCC(N4CCSCC4)CC3)nn2)cc1	i
O=C(Cn1c(NCc2ccccc2)nc2ccccc21)N1CCN(c2ccccc2)CC1	i
CNC(=O)C(C)n1nc(-c2cc(C)ccc2C)c2ccccc2c1=O (stereo not given)	i
O=C(CCn1ccc(=O)[nH]c1=O)N1CC[C@@H](c2ccc3c(c2)OCO3)[C@H](O)C1	i
Cc1ccc2nc(COc3ccc(F)cc3)[nH]c2c1	i
O=C(C1CCCCC1)N1CCC(c2nc3ccccc3o2)CC1	i
O=C1CC(c2ccccc2)N(C(=O)CNC(=O)c2ccoc2)CCCCCCN1 (stereo not given)	i
O=C(NCc1ccnc2[nH]ccc12)c1cccc(Br)c1	32µM*
COc1ccc(OC)c(CN2CCC(Cc3ccccc3)CC2)c1	i
Cc1ccc(C(=O)/C(C#N)=C/c2ccc(OCc3ccccc3Cl)cc2)cc1	i
CCCCNC(=O)C1CCCN(C2CCN(C3Cc4ccccc4C3)CC2)C1 (stereo not given)	i
SMILES	KDM5B inh
CCc1cccc(CC)c1NC(=O)CCc1ncc(-c2ccccc2)o1	i
COCCn1c(C)cc(C(=O)COC(=O)c2c(C)nn(Cc3ccccc3)c2Cl)c1C	i
CCOC(=O)C1=C(CS(=O)(=O)c2cc(Cl)ccc2OC)NC(=O)NC1c1cccc(OC)c1 (stereo not given)	i
CCN(C(=O)CN(C)C(c1cccc(F)c1)c1ccccn1)C1CC1 (stereo not given)	i
CO[C@H]1[C@H](NC(=O)Cc2ccc3c(c2)OCO3)c2ccccc2C12CCNCC2	i
O=C1c2cnc(-c3cc4ccccc4o3)nc2OCCN1CC1CC1	i
CCN(CC)C(=O)[C@@H]1C[C@H](N)CN1C(=O)c1cc2ccccc2n(C)c1=O	32µM*
COc1ccc(-c2cc(-c3cn[nH]c3)c3cncn3c2)cn1	40µM*
COc1ccc(C(=O)NCCn2ccn3nc(-c4cccc(OC)c4)cc3c2=O)cc1	22µM*
Cc1ccc(OCc2nc3ccc(Cl)cc3[nH]2)cc1C	i
COc1ccc([C@H]2C[C@@H](O)[C@@H](O)[C@@H]2NC(=O)COc2ccccc2)cc1	i
O=C(Nc1ccc(Br)cc1)C1CC2CCC1C2 (stereo not given)	i
COCCNC(=O)C[C@@H]1C[C@H]2O[C@H](CNC3Cc4ccccc4C3)[C@@H](O)[C@H]2O1	i
COc1ccc(C(=O)NCCc2c[nH]c3ccccc23)c(F)c1	i
O=C(Nc1ccccc1-c1ccccc1)c1ccncc1	i
O=C(NCc1ccc(F)cc1)c1cc(C2CC2)nc2onc(C3CCCN3)c12 (stereo not given)	i
COc1ccc(-c2noc(-c3nc(-c4cc(OC)c(OC)c(OC)c4)no3)n2)cc1	i
COc1ccc(C(=O)N2CCOC3(CCN(C(=O)C4CCN(C)CC4)CC3)C2)cc1	i
COc1cc(CN2CCN(c3ncnc(C)c3C)CC2CCO)cc(OC)c1 (stereo not given)	i
O=C(NCc1ccccc1)c1ccc2c(c1)OCCN(CCC(F)(F)F)C2	i
CCCc1cc(C(=O)N[C@H]2COC[C@H]2Cc2cc(C)no2)cs1	i
O=C1CC2(CCN(C(=O)c3ccc4c(c3)OCO4)CC2)Oc2ccccc21	25µM*
